For 14 compounds, growth results are on record in PubChem BioAssay (NCI).

What all share (test): NCI-60 one-dose screen, 48 h (100 = growth as untreated, 0 = no growth, -100 = all killed)
What all share (conditions): 10 µM unless noted

The test system of assay [1] is NCI-H23 lung.
Assay [2] deals with NCI-H322M lung.
For assay [3], the system named is HOP-62 NSCLC.
Assay [4] concerns NCI-H460 lung.
Assay [5] concerns HOP-92 NSCLC.
Assay [6] deals with NCI-H522 lung.
Assay [7] has as its system A549/ATCC NSCLC.
The subject of assay [8] is 786-0 renal.
In assay [9] the test system is COLO 205 colon.
Assay [10] has as its system DU-145 prostate.

The panel holds about 83,000 compounds, 20% with a hit somewhere; the sample as a whole holds those more often.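 Values shown are percent growth following 48 h exposure of cells in 96-well plates to a single concentration of compound; below 10 was considered active.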 A number with no mark means an inactive call. Activity calls are given as the source filed them.

Consider `CCCc1c(C)c2sc(=O)[nH]c2[nH]c1=O`, for which the growth in assay [1] is 104%; in assay [2], 111%; in assay [3], 107%; in [4], 107%; in assay [5], 104%; in assay [6], 96%. In addition, the growth in assay [7] was 103%; in assay [8], 109%; in assay [9], 113%; in [10], 114%.

With `COC(=O)/C(CCC=C(C)C)=C1\[C@@H](OC(C)=O)C[C@@]2(C)[C@H]1C[C@@H](O)[C@H]1[C@@]3(C)CC[C@H](NCCO)[C@@H](C)[C@@H]3CC[C@@]12C`, the growth is 97.7% in [1]; 101% in [2]; 106% in assay [3]; 105% in assay [4]; 93.6% in assay [5]; 99.9% in assay [6]. Moreover, the growth in assay [7] is 109%; in assay [8], 98.7%; in assay [9], 103%; in assay [10], 104%.

On to `O=C(Nc1ccccc1O)c1ccc(-c2ccc(Cl)cc2Cl)o1`, for which the growth was 85% in assay [1]; 101% in assay [2]; 93.7% in assay [3]; 98.2% in assay [4]; 80.4% in assay [5]; 91.4% in assay [6]. The growth in assay [7] was 102%; in [8] it was 88.2%; in assay [9], 90.7%; in assay [10], 91%.

For the compound `COc1ccc(-c2c(-c3ccc(OC)c(O)c3)cnc3ncnn23)cc1`, the growth in assay [1] was 99.9%; in [2], 106%; in [3], 111%; in [4], 108%; in assay [5], 95.1%; in assay [6], 96%. The growth is 100% in assay [7], 103% in [8], 126% in assay [9] and 105% in [10].

For the compound `CCCCCCn1c(=N)n(CC(O)COc2cccc(C)c2)c2ccccc21` (stereo not given), the growth is 11% in [1]; -42.8% (active) in assay [2]; -74.6% (active) in assay [3]; -68.1% (active) in [4]; -6.11% (active) in assay [5]; -74.5% (active) in assay [6]. In addition, the growth in assay [7] is -32.3% (active); in assay [8] it was -86.5% (active); in [9], -94.4% (active); in assay [10], -22.4% (active).

With `COc1ccc(-c2cn[nH]c2-c2ccc(OC)c(O)c2)cc1`, the growth in assay [1] was 92.8%; in assay [2], 98.6%; in assay [3] it was 66.4%; in [4] it was 76.6%; in [5] it was 61.5%; in [6], 45.6%. Also, the growth in assay [7] is 76%; in [8], 92.5%; in assay [9], 116%; in assay [10], 96.9%.

In the case of `Nc1ccc(-c2ccc(-c3ccccc3N)c3[nH]c4ccccc4c23)cc1`, the growth in [1] was 28.4%; in assay [2] it was 41.4%; in [3], 42.1%; in [4], 16.1%; in assay [5] it was 36.9%; in assay [6] it was 46.4%. Further, the growth in assay [7] was 30.4%; in assay [8], 46%; in assay [9], 13.2%; in assay [10], 10.2%.

As to `O=C1C(Cl)=C(NCc2ccco2)C(=O)c2ccccc21`, the growth was 37.3% in assay [1]; 115% in [2]; 37% in [3]; 54.5% in [4]; 103% in assay [5]; 75.9% in [6]. Also, the growth in assay [7] is 47.4%; in assay [8], 113%; in assay [9] it was 84.8%; in assay [10] it was 15.6%.

With `O=NN(Cc1cccnc1)C(=O)NC1CCCCC1`, the growth was 111% in assay [1]; 106% in assay [2]; 107% in assay [3]; 109% in [4]; 82.3% in [5]; 90.5% in [6]. The growth in assay [7] is 93.9%; in [8], 108%; in assay [9], 111%; in assay [10], 116%.

As to `CCOc1ccc2nc(C)cc(Nc3ccc(Br)cc3)c2c1`, the growth is 95.8% in assay [1]; 93.9% in [2]; 109% in [3]; 101% in [4]; 105% in [5]; 107% in [6]. Besides, the growth in assay [7] was 95.2%; in assay [8] it was 108%; in [9], 95.9%; in assay [10], 110%.

Consider `COc1ccc(N2C(=O)CC(c3cc(OC)c(OC)c(OC)c3)C3C2=NC(=O)N3C)cc1` (stereo not given), for which the growth in assay [1] is 110%; in assay [2], 105%; in [3] it was 108%; in assay [4], 108%; in assay [5], 105%; in [6], 97.5%. Also, the growth in assay [7] is 104%; in [8] it was 103%; in assay [9], 101%; in assay [10] it was 106%.

Consider `COc1ccc(CCN2C(=O)CCSC2=S)cc1OC`, for which the growth in [1] was 103%; in assay [2], 101%; in assay [3], 97.5%; in [4], 102%; in assay [5], 87%; in [6], 48.3%. Besides, the growth in [7] was 97.6%; in assay [8], 44.2%; in assay [9] it was 114%; in assay [10] it was 67.6%.

Regarding `NC(CCl)=NCCC[C@H](N)C(=O)O`, the growth in [1] was 98.3%; in [2] it was 99.5%; in [3], 126%; in [4], 101%; in assay [5], 98.3%; in assay [6], 95.4%. Moreover, the growth in assay [7] was 97.8%; in [8], 106%; in [9], 104%; in [10], 111%.

In the case of `O=C(Nc1ccc(Cl)cc1F)c1cc(Br)ccc1O`, the growth in assay [1] is 4.02% (active); in [2] it was 7.3% (active); in [3] it was 1.76% (active); in assay [4], 4.27% (active); in [5], -12.8% (active); in assay [6] it was -12.9% (active). Moreover, the growth is 7.61% (active) in assay [7], 3.02% (active) in assay [8], 51.5% in assay [9] and 17.2% in assay [10].
